Results on 29 compounds are retold here after PubChem BioAssay (Tox21).

Unmarked numbers belong to inactive results. Inconclusive results are not listed. Where a call stands in place of a potency, no number is given. Active and inactive are the calls of the source. Unless noted, calls come from the whole dose curve; as a rule, active = well fitted curve in the direction sought with a large enough effect in the repeat runs; inconclusive = weak or mixed curves; inactive = flat fitted curve, though single readings scatter.

Chain of Glucocorticoid receptor (Homo sapiens) (P04150 whole entry, looked up): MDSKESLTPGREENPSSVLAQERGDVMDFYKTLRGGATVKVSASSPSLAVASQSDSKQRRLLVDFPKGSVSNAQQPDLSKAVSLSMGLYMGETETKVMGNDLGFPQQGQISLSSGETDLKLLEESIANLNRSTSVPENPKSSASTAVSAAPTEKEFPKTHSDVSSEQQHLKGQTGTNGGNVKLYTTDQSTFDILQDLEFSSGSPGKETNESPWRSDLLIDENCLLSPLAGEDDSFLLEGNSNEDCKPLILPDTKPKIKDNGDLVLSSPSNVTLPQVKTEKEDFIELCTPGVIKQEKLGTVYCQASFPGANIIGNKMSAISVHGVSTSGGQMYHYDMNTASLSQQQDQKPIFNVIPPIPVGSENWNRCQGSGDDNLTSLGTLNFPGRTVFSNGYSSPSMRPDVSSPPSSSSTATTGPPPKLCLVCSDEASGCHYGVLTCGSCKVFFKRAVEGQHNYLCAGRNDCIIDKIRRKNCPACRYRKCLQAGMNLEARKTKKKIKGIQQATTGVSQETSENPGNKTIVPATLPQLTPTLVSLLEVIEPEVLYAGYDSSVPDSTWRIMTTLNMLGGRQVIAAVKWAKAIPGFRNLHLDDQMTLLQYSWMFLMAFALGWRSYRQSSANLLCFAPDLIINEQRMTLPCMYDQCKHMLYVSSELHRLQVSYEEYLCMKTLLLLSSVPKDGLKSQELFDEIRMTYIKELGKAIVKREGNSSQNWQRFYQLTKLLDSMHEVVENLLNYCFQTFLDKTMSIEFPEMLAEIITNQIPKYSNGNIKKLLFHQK

Tested on in the first assay: not listed separately
Kind of assay: qHTS assay to test for compound auto fluorescence at 460 nm (blue) in HepG2 cells (AID 720687). To be noted: autofluorescence 405/460 nm, 1 h; series mostly up to 91.3 µM; fluorescence, % of fluorescent control: at the top concentration. In short, it runs like this:
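Blue-channel autofluorescence (Ex/Em 405/460 nm, triamterene-equivalent) was measured after 1 hr compound exposure at 37 C, 5% CO2. Cells were HepG2, plated overnight at 37 C in MEM plus 10% FBS.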
Background: In qHTS, concentration-response curves come from the screen itself.
On to `CC1(C)S[C@@H]2[C@H](NC(=O)[C@H](N)c3ccccc3)C(=O)N2[C@H]1C(=O)O`, for which the Potency result was “inactive”.

With `CN(C)CCOC(C)(c1ccccc1)c1ccccn1` (stereo unspecified), the Potency result is “inactive”.

`COc1ccc(OC(F)(F)F)cc1CN[C@H]1CCCN[C@H]1c1ccccc1`: the “fluorescence, % of fluorescent control” value is -0.107%.

Turning to `CCCCCCCCCCCCCCCC[N+](C)(C)Cc1ccccc1`, the Potency entry is “inactive”.

For `Cc1cn([C@H]2C=C[C@@H](CO)O2)c(=O)[nH]c1=O`, the Potency result is “inactive”.

In the case of `Nc1ccc(O)c([N+](=O)[O-])c1`, the “fluorescence, % of fluorescent control” value was -0.377%.

With `CC(O)(P(=O)(O)O)P(=O)(O)O`, the Potency result was “inactive”.

Regarding `Cc1cc(C)nc(NS(=O)(=O)c2ccc(N)cc2)n1`, the Potency entry is “inactive”.

Consider `CN(C)C(=S)SC(=S)N(C)C`, for which the Potency entry is “inactive”.

On to `NC1CCCCC1`, for which the Potency entry is “inactive”.

For the compound `Nc1c(N=Nc2ccc(-c3ccc(N=Nc4cc(S(=O)(=O)O)c5ccccc5c4N)cc3)cc2)cc(S(=O)(=O)O)c2ccccc12`, the Potency result is “inactive”.

In the case of `CCCCOC(=O)c1ccc(O)cc1`, the Potency entry is “inactive”.

As for `CC(C)C(=O)Nc1ccc([N+](=O)[O-])c(C(F)(F)F)c1`, the Potency entry is “inactive”.

For the compound `Nc1ccc([N+](=O)[O-])cc1O`, the “fluorescence, % of fluorescent control” value was -0.838%.

For the compound `Cc1cccc(C)c1`, the Potency entry is “inactive”.

For `CN(C)CCOC(c1ccccc1)c1ccccc1`, the Potency result is “inactive”.

Regarding `CN1CCc2cccc3c2[C@H]1Cc1ccc(O)c(O)c1-3`, the Potency entry was “inactive”.

`Nc1c2c(nc3ccccc13)CCCC2`: the Potency result was “inactive”.

As to `CCCCCCCCCCCC[N+](C)(C)Cc1ccccc1`, the Potency entry is “inactive”.

With `COc1ccc2c(c1)c(CC(=O)O)c(C)n2C(=O)c1ccc(Cl)cc1`, the Potency entry was “inactive”.

Regarding `Oc1ccccc1`, the Potency entry was “inactive”.

Regarding `COc1cccc(O)c1O`, the “fluorescence, % of fluorescent control” value was 0.0251% [at 95.7 µM].

Consider `Nc1ccc(S(N)(=O)=O)cc1`, for which the Potency entry is “inactive”.

Take `O=C1c2c(O)cccc2Cc2cccc(O)c21`: the Potency result was “inactive”.

On to `CC(=O)Nc1c(I)c(NC(C)=O)c(I)c(C(=O)O)c1I`, for which the Potency entry was “inactive”.

As for `Cn1c(=O)c2c(ncn2C)n(C)c1=O`, the Potency result was “inactive”.

For `CNNCc1ccc(C(=O)NC(C)C)cc1`, the Potency entry is “inactive”.

`NC(=O)n1c(O)c(C(=O)c2cccs2)c2cc(Cl)ccc21`: the “fluorescence, % of fluorescent control” value is 0.0065% [at 46 µM].

As for `O=C1O[C@H]([C@@H](O)CO)C(O)=C1O`, the Potency entry was “inactive”.

Another assay deals with Glucocorticoid receptor (Homo sapiens) (UniProt P04150). In words: qHTS assay to identify small molecule agonists of the glucocorticoid receptor (GR) signaling pathway (AID 720691; active = well fitted activation curve with a large enough effect in the signal ratio in the repeat runs, not every such curve was filed as active; the % refers to the signal ratio; note: potency is the fitted concentration of half-maximal effect). To be noted: GR-bla HeLa, beta-lactamase reporter ratio, 18 h; series mostly up to 62.4 µM; activation: at the top concentration. In short, it runs like this:
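Agonist mode in a HeLa line carrying a GRE-controlled beta-lactamase reporter. Compounds act for 18 h at 37 C before a 2 h room-temperature FRET substrate step and fluorescence reading.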
For `COc1ccc(OC(F)(F)F)cc1CN[C@H]1CCCN[C@H]1c1ccccc1`, the “activation” value is -3.61%.

In the case of `Nc1ccc(O)c([N+](=O)[O-])c1`, the “activation” value was -4.47%.

For the compound `Cc1cc(C)nc(NS(=O)(=O)c2ccc(N)cc2)n1`, the Potency result was “inactive”.

Consider `CN(C)C(=S)SC(=S)N(C)C`, for which the Potency was 0.448 µM (active).

Turning to `Nc1c(N=Nc2ccc(-c3ccc(N=Nc4cc(S(=O)(=O)O)c5ccccc5c4N)cc3)cc2)cc(S(=O)(=O)O)c2ccccc12`, the Potency entry is “inactive”.

Consider `CCCCOC(=O)c1ccc(O)cc1`, for which the Potency entry is “inactive”.

Regarding `Nc1ccc([N+](=O)[O-])cc1O`, the “activation” value was -8.51%.

As for `Cc1cccc(C)c1`, the Potency entry was “inactive”.

In the case of `CN(C)CCOC(c1ccccc1)c1ccccc1`, the Potency entry is “inactive”.

For `CN1CCc2cccc3c2[C@H]1Cc1ccc(O)c(O)c1-3`, the Potency entry was “inactive”.

As to `COc1ccc2c(c1)c(CC(=O)O)c(C)n2C(=O)c1ccc(Cl)cc1`, the Potency result was “inactive”.

`COc1cccc(O)c1O`: the “activation” value is 1.27% [at 79.2 µM].

`Nc1ccc(S(N)(=O)=O)cc1`: the Potency entry was “inactive”.

As for `O=C1c2c(O)cccc2Cc2cccc(O)c21`, the Potency result was “inactive”.

Turning to `CC(=O)Nc1c(I)c(NC(C)=O)c(I)c(C(=O)O)c1I`, the Potency result is “inactive”.

Consider `Cn1c(=O)c2c(ncn2C)n(C)c1=O`, for which the Potency result was “inactive”.

Take `CNNCc1ccc(C(=O)NC(C)C)cc1`: the Potency result is “inactive”.

Take `NC(=O)n1c(O)c(C(=O)c2cccs2)c2cc(Cl)ccc21`: the “activation” value was -13.7%.

In the case of `O=C1O[C@H]([C@@H](O)CO)C(O)=C1O`, the Potency result was “inactive”.

The target is the same in a further assay. Kind of assay: qHTS assay to identify small molecule antagonists of the glucocorticoid receptor (GR) signaling pathway (AID 720692; active = well fitted inhibition curve with a large enough effect in the signal ratio in the repeat runs, not every such curve was filed as active; the % refers to the signal ratio; note: potency is the fitted concentration of half-maximal effect). To be noted: GR-bla HeLa, beta-lactamase FRET ratio, dexamethasone-stimulated, 18 h; series mostly up to 58.5 µM; activity change, negative = inhibition: at the top concentration. In short, it runs like this: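 Cells plated, rested 4 h at 37 C/5% CO2; compounds in DMSO pin-transferred; dexamethasone added to 5 nM final; 18 h at 37 C; B/G FRET substrate added, 2 h room temperature; fluorescence measured.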
As for `Cc1cc(C)nc(NS(=O)(=O)c2ccc(N)cc2)n1`, the Potency entry is “inactive”.

Turning to `Nc1c(N=Nc2ccc(-c3ccc(N=Nc4cc(S(=O)(=O)O)c5ccccc5c4N)cc3)cc2)cc(S(=O)(=O)O)c2ccccc12`, the Potency is 21.3 µM (active).

For `CCCCOC(=O)c1ccc(O)cc1`, the Potency result is “inactive”.

Consider `Cc1cccc(C)c1`, for which the “activity change, negative = inhibition” value is 5.86%.

For `CN(C)CCOC(c1ccccc1)c1ccccc1`, the Potency result was “inactive”.

Turning to `CN1CCc2cccc3c2[C@H]1Cc1ccc(O)c(O)c1-3`, the “activity change, negative = inhibition” value was 3.06%.

Turning to `COc1cccc(O)c1O`, the “activity change, negative = inhibition” value is 17% [at 78.9 µM].

In the case of `Nc1ccc(S(N)(=O)=O)cc1`, the Potency result was “inactive”.

On to `O=C1c2c(O)cccc2Cc2cccc(O)c21`, for which the “activity change, negative = inhibition” value is -8.88%.

As to `CC(=O)Nc1c(I)c(NC(C)=O)c(I)c(C(=O)O)c1I`, the Potency entry was “inactive”.

Turning to `Cn1c(=O)c2c(ncn2C)n(C)c1=O`, the Potency result is “inactive”.

As for `CNNCc1ccc(C(=O)NC(C)C)cc1`, the Potency entry is “inactive”.

Turning to `O=C1O[C@H]([C@@H](O)CO)C(O)=C1O`, the “activity change, negative = inhibition” value was -2.62%.
